According to PubChem BioAssay (EPA / NIEHS):
Results filed as inconclusive are left out. Calls of active or inactive are those of the source. The calls were made as follows, unless noted: active = hit-call score of the fitted dose curve at least 0.9, where 1 is the maximum; inactive = score below 0.9.

Tests used:
[1] = CCTE_Shafer_MEA_dev_per_burst_spike_percent: CCTE's Neural Network Formation Assay for Percent of Spikes in a Burst, Shafer Lab (AID 2284032)
Summary of the method: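 Value is trapezoidal AUC over recordings on days 5, 7, 9 and 12 of the well-mean fraction of spikes falling in single-electrode bursts; rat cortical cultures exposed continuously from plating, treatment renewed DIV 5 and 9, fitted downward against DMSO.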

[2] = CCTE_Shafer_MEA_dev_active_electrodes_number: CCTE's Neural Network Formation Assay for Number of Active Electrodes, Shafer Lab (AID 2284040; active = hit-call score of the fitted dose curve at least 0.9, where 1 is the maximum)
Summary of the method: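 Developing rat cortical networks on MEAs, exposed DIV 0–12. Value is the AUC of active-electrode counts (≥5 spikes/min) from days 5, 7, 9, 12, relative to DMSO.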

[3] = CCTE_Shafer_MEA_dev_per_burst_interspike_interval: CCTE's Neural Network Formation Assay for Burst Interspike Interval, Shafer Lab (AID 2284044)
Summary of the method: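 Spontaneous activity of maturing rat cortical networks is recorded on DIV 5, 7, 9 and 12 under chronic compound exposure beginning at plating. Endpoint: burst interspike interval well-mean, collapsed into trapezoidal AUC and fitted in the negative direction relative to DMSO.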

[4] = CCTE_Shafer_MEA_dev_burst_duration_mean: CCTE's Neural Network Formation Assay for Mean Burst Duration, Shafer Lab (AID 2284045)
Summary of the method: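 Rat cortical cultures, 1.5 x 10^5 cells/well with laminin drop; continuous dosing days 0–12, media plus treatment refreshed DIV 5, 9. AxIS adaptive spike detection; mean single-electrode burst duration, AUC over four recordings, negative direction vs DMSO.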

[5] = CCTE_Shafer_MEA_dev_interburst_interval_mean: CCTE's Neural Network Formation Assay for Mean Interburst Interval, Shafer Lab (AID 2284046);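 also: well-mean interburst interval of bursting electrodes as AUC over four recording days; curve fitted for decrease in interburst interval relative to DMSO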
Summary of the method: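 Rat cortical neurons, 1.5 x 10^5 cells/well, 48-well MEA; compound from day 0 through DIV 12, media and treatment renewed DIV 5/9. Recordings DIV 5, 7, 9, 12; well-mean interburst interval → trapezoidal AUC, loss direction vs DMSO.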

[6] = CCTE_Shafer_MEA_dev_inter_network_spike_interval_mean: CCTE's Neural Network Formation Assay for Mean Inter-network Spike Interval, Shafer Lab (AID 2284047)
Summary of the method: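 Primary rat cortical neurons on PEI-coated 48-well MEAs (16 electrodes/well) were exposed from plating day 0 to DIV 12, with dosing renewed at DIV 5 and 9. Recordings at DIV 5, 7, 9, 12 were collapsed by trapezoidal AUC, loss-of-signal fit vs DMSO.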

[7] = CCTE_Shafer_MEA_dev_network_spike_number: CCTE's Neural Network Formation Assay for Number of Network Spikes, Shafer Lab (AID 2284048);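 also: synchronized bursts across electrodes counted on days 5 7 9 12 and integrated as AUC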
Summary of the method: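 Rat cortical primary cultures on 48-well MEA (16 electrodes/well); continuous exposure DIV 0–12, full medium and treatment exchange DIV 5, 9. Readout: network spike count, AxIS adaptive detection, recordings DIV 5/7/9/12 collapsed to AUC; loss-of-signal fit, DMSO baseline.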

[8] = CCTE_Shafer_MEA_dev_network_spike_peak: CCTE's Neural Network Formation Assay for Mean Number of Electrodes in Network Spike, Shafer Lab (AID 2284049)
Summary of the method: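 Network-spike peak electrode count from recordings on days 5, 7, 9 and 12 was combined as trapezoidal area under the curve. Rat cortical cultures were treated continuously from plating, with compound renewed at each feed (DIV 5, 9); fits versus DMSO.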

[9] = CCTE_Shafer_MEA_dev_spike_duration_mean: CCTE's Neural Network Formation Assay for Mean Spike Duration, Shafer Lab (AID 2284051);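 also: mean network spike duration pooled as area under curve over DIV 5 to 12 recordings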
Summary of the method: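 Rat cortical primary cultures, 48-well MEA (16 electrodes/well); compound from plating, renewed DIV 5, 9. Network spike duration (AxIS adaptive detector) recorded DIV 5/7/9/12, combined as trapezoidal AUC; loss direction vs DMSO.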

[10] = CCTE_Shafer_MEA_dev_network_spike_duration_std: CCTE's Neural Network Formation Assay for Standard Deviation of Network Spike Duration, Shafer Lab (AID 2284052);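 also: area under curve of spike duration SD across recording days 5 to 12; hits are decreases in network spike duration SD versus DMSO vehicle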
Summary of the method: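 Rat cortical cultures, 1.5 x 10^5 cells/well, exposed continuously from plating to DIV 12 with media/compound renewal at DIV 5, 9. Spontaneous activity recorded DIV 5/7/9/12, AxIS adaptive spike detector; AUC across days; negative direction vs DMSO.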

[11] = CCTE_Shafer_MEA_dev_per_network_spike_spike_number_mean: CCTE's Neural Network Formation Assay for Mean Number of Spikes in a Network Spike, Shafer Lab (AID 2284053)
Summary of the method: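 Rat cortical primary cultures on 48-well MEA; compound from day 0, re-dosed with full media change DIV 5, 9. Recorded DIV 5, 7, 9, 12; spikes in 0.05 s window at network-spike peak ÷ total network spikes; AUC; loss vs DMSO.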

[12] = CCTE_Shafer_MEA_dev_per_network_spike_spike_percent: CCTE's Neural Network Formation Assay for Percent of Spikes in a Network Spike, Shafer Lab (AID 2284054)
Summary of the method: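 Read-out: percent of spikes falling in a 0.05 s window at network-spike peak, from spontaneous MEA recordings on days 5, 7, 9 and 12; trapezoidal AUC; loss of signal versus DMSO. Rat cortical cultures, compound present throughout.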

[13] = CCTE_Shafer_MEA_dev_AB: CCTE's Alamar Blue Assay for Cytotoxicity in the Neural Network Formation Assay, Shafer Lab (AID 2284083; active = hit-call score of the fitted dose curve at least 0.9, where 1 is the maximum;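 also: resazurin reduction fluorescence as viability of cultured neurons; twelve days of exposure from plating with re-dosing on DIV 5 and 9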)
Summary of the method: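 Rat cortical primary cultures, 1.5 x 10^5 cells/well on MEA; continuous compound exposure over 12 days of network development, re-dosed with full medium change DIV 5 and 9. Alamar Blue fluorescence; loss of signal = cytotoxicity vs DMSO baseline.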

[14] = CCTE_Shafer_MEA_dev_mutual_information_norm: CCTE's Neural Network Formation Assay for Mutual Information Normalization, Shafer Lab (AID 2284091)
Summary of the method: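 Neurons from rat cortex were seeded at 1.5 x 10^5 cells/well onto PEI-coated MEAs in a laminin drop, then exposed to compound from day 0 for twelve days. Network recordings on four days gave mutual information, summarised by AUC relative to DMSO.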

[15] = CCTE_Shafer_MEA_dev_correlation_coefficient_mean: CCTE's Neural Network Formation Assay for Mean Correlation Coefficient, Shafer Lab (AID 2284093)
Summary of the method: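 Rat cortical cultures, 1.5 x 10^5 cells/well, dosed from day 0 for 12 days. Spontaneous spikes recorded DIV 5/7/9/12; electrode-pair correlation coefficients averaged, AUC taken. Fit in loss direction vs DMSO.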

[16] = IUF_NPC1b_proliferation_BrdU_72hr: Leibniz Research Institute for Environmental Medicine (IUF) 72-hour Neural Progenitor Cell Bromodeoxyuridine (BrdU) Proliferation Assay (NPC1b) (AID 2284207)
Summary of the method: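 Luminescent BrdU ELISA measured DNA synthesis during the last 16 h of a 72 h exposure of primary human neural progenitor spheres grown with EGF and FGF. Signal was fitted relative to DMSO controls.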

[17] = IUF_NPC1a_proliferation_area_72hr: Leibniz Research Institute for Environmental Medicine (IUF) 72-hour Neural Progenitor Cell Proliferation Area Assay (NPC1a) (AID 2284208)
Summary of the method: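 Measured in 3D suspension: each well held one primary hNPC sphere grown with EGF and FGF at pH 7.2-7.6. Compound stayed on for 72 h, then area was imaged; spheres lacking growth factors defined reduced proliferation.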

[18] = IUF_NPC1_viability_72hr: Viability Assessment at 72 hours in the Leibniz Research Institute for Environmental Medicine (IUF) Neural Progenitor Cell Proliferation Assay (NPC1) (AID 2284209)
Summary of the method: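 Alamar blue fluorescence (RFU) after 72 h exposure, normalized to DMSO baseline. hNPC spheres from GW 16-19 fetal cortex, single sphere per well in growth-factor medium; no compound renewal.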

[19] = CCTE_Mundy_HCI_Cortical_Synap_Neur_Matur_NeuriteSpotCountPerNeuriteLength: CCTE's Synaptogenesis and Neurite Maturation Assay in rat cortical cells for Neurite Spot Count per Neurite Length, Mundy Lab (AID 2284210)
Summary of the method: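 Read-out: synaptophysin puncta counted along MAP2-stained neurites, normalised to neurite length, by automated high-content imaging. Rat cortical cells; AraC DIV 5; chemical dosing DIV 7; termination DIV 12. DMSO baseline.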

[20] = CCTE_Mundy_HCI_Cortical_Synap_Neur_Matur_BPCount: CCTE's Synaptogenesis and Neurite Maturation Assay in rat cortical cells for Branch Point Count, Mundy Lab (AID 2284211)
Summary of the method: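 In this multiplexed morphology assay, cortical cells from rat receive chemicals at DIV 7 and are fixed at DIV 12, then immunostained and imaged; branch points are counted, with DMSO as baseline.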

[21] = CCTE_Mundy_HCI_Cortical_NOG_NeuriteCount: CCTE's Neurite Outgrowth Assay in rat cortical cells for Neurite Count, Mundy Lab (AID 2284212);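 also: cells fixed about two days after chemical exposure began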
Summary of the method: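 Rat cortical primary cells; compound added 2 h post-plating, 1/10 dilution of working solution. Anti-betaIII-tubulin/AF488 ICC; ArrayScan neurite count vs DMSO.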

Measured: AC50

CCc1ccccc1
inactive: [1] | [2] | [3] | [4] | [5] | [6] | [7] | [8] | [9] | [10] | [11] | [12] | [14] | [15] | [17] | [18] | [19] | [20] | [21]
active: [13] 0.476 µM | [16] 12.7 µM
